Source: PubChem BioAssay
Pf Dd2 growth: Plasmodium falciparum Dd2 growth inhibition; P. falciparum Dd2 growth, SYBR Green, 72 h; Potency, µM (series often up to 28.9 µM), for the others: at the highest dose activity, negative = inhibition, hits mostly inhibitors; 4.3% of 120,000 active; AID 1347417; active = well fitted inhibition curve with a large enough effect;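 note: plate controls were DMSO vehicle for no effect and reference drug for full effect; nearly all actives have a fitted effect of over 65% in size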
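Readout: SYBR Green fluorescence, 485 nm excitation, 535 nm emission, after ~16 h lysis at 37C. Before that, Dd2-infected red cells (2.5% hematocrit) grew 72 h with compound, 29 uM top final concentration.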
Active calls of the source: *; [ ] = remark or other dose. Shown is part of a subset that was picked to be rich in hits. Potency is the fitted concentration of half-maximal effect.

For COCC1(C(=O)N2CCc3c(c(C(=O)O)nn3CC3CC3)C2)CCC1 the results were Pf Dd2 growth 19%.
COCCNC(=O)C[C@@H]1c2nc(NC(=O)c3ccco3)sc2C[C@@H]2[C@](C)(CO)[C@H](O)CC[C@]21C was read as Pf Dd2 growth inactive.
Screening COc1ccc(OCC(=O)N2CCCC3(C2)Nc2cccnc2NC3=NC2CCCC2)cc1 (configuration not stated) returned Pf Dd2 growth inactive[5.79 µM].
CC(=O)N1CCN(c2cc(-c3ccccc3)nc3c(C)noc23)CC1 was read as Pf Dd2 growth -8%[44.1 µM].
Screening c1ccc(-c2ccnc3nc(-c4cccs4)nn23)cc1 returned Pf Dd2 growth inactive.
O=C(NCc1ccncc1)c1cc(C2CC2)nc2c1c(C1CCCN1)nn2-c1ccccc1 (configuration not stated) was read as Pf Dd2 growth 8.9µM*.
For OCCOc1ccc(-c2c(-c3ccccc3)ncn2CCc2cccnc2)cc1 the results were Pf Dd2 growth 10%.
For CC(C)NC(=O)C[C@@H]1O[C@H](Cn2cc(CN(C)Cc3ccccc3)nn2)[C@@H](O)[C@H]1O the results were Pf Dd2 growth 25%[44.1 µM].
Screening O=C(Cn1nc2c(cc1=O)CCCCC2)NCc1ccccc1 returned Pf Dd2 growth -18%.
